# Experimental data as given in PubChem BioAssay (EPA / NIEHS).
# Inconclusive results are not listed. The source made the active and inactive calls. How the source made its calls: active means hit-call score of the fitted dose curve at least 0.9, where 1 is the maximum; inconclusive means response in the unintended direction; inactive means score below 0.9.
# Assay: ACEA_ER_80hr: ACEA Biosciences xCELLigence Real-Time Cell Analysis on Estrogen Receptor Agonism for Proliferation (AID 2282667)
# Conditions: T47D proliferation, impedance (xCELLigence), 80 h
# Description: ACEA_ER is a cell-based, single-readout assay that uses T47D, a human breast cell line, with measurements taken at 80 hours after chemical dosing in a 96-well plate, although TO2 (mc0.srcf) used a 384-well plate. Differences in plate size can be ignored given data normalization.ACEA_ER_80hr is one of two assay component(s) measured or calculated from the ACEA_ER assay. It is designed to make measurements of real-time cell-growth kinetics, a form of growth reporter, as detected with electrical impedance signals by Real-Time Cell Electrode Sensor (RT-CES) technology.Data from the assay component ACEA_ER_80hr was analyzed into 1 assay endpoint. This assay endpoint, ACEA_ER_80hr_Positive, was analyzed in the positive analysis fitting direction relative to DMSO as the negative control and baseline of activity. Using a type of growth reporter, measures of the cells for gain-of-signal activity can be used to understand the signaling at the pathway-level as they relate to the gene ESR1. Furthermore, this assay endpoint can be referred to as a primary readout, because this assay has produced multiple assay endpoints where this one serves a signaling function. To generalize the intended target to other relatable targets, this assay endpoint is annotated to the nuclear receptor intended target family, where the subfamily is steroidal.
# The xCELLigence system Multi-E-Plate stations were used to measure the time-dependent response to chemicals. Each compound was tested in an eight-point, 1:4 serial dilution series starting at a maximum final concentration of 100 uM. A maximum starting concentration of 0.5% DMSO was present in the 100 uM chemical samples and was diluted along with the test article dilution series. The screen was performed in biological duplicate using two separate, 96-well, E-Plates 96 for each dilution series (n = 2). Positive controls (MG132 and E2) and a negative control (assay media) were tested in quadruplicate on each testing plate. […] Reference compounds were tested with 8 concentrations with 1:5 serial dilutions. All screening was carried out by ACEA Biosciences, Inc. (San Diego, CA). T-47D cells purchased from ATCC were maintained in RPMI1640 media supplemented with 10% characterized fetal bovine serum (FBS). […] Cells were then detached and seeded in E-Plates 96 in assay medium. After overnight monitoring of growth once every hour, compounds were added to […] cells and remained in the medium until the end of the experiment. Cellular responses were then recorded once every 5 min for the first 5 h, and once every hour for an additional 100 h.
Structure (SMILES),outcome,AC50
COCCC(=O)OC,inactive,–
OCC(O)CC(F)(F)C(F)(F)C(F)(F)C(F)(F)F (stereo not given),inactive,–
CCC/C=C/CO,inactive,–
O=c1[nH]cccc1O,inactive,–
CC(C)(C)c1cc(CCC(=O)NCCCCCCNC(=O)CCc2cc(C(C)(C)C)c(O)c(C(C)(C)C)c2)cc(C(C)(C)C)c1O,–,50 µM (active)
O=C(O)C(F)(F)C(F)(F)C(F)(F)C(F)(F)C(F)(F)C(F)(F)C(F)F,inactive,–
CC(C)(C)C(=O)C1C(=O)c2ccccc2C1=O,–,10.4 µM (active)
O=S(=O)(O)CCC(F)(F)C(F)(F)C(F)(F)C(F)(F)C(F)(F)C(F)(F)C(F)(F)C(F)(F)F,inactive,–
CCCCOC(=O)C(C)O (stereo not given),inactive,–
CCCCCCCCCCCCCC[P+](CCCC)(CCCC)CCCC,–,0.0203 µM (active)
CCN(CC)c1ccc2c(c1)Oc1cc(N(CC)CC)ccc1C21OC(=O)c2ccccc21,inactive,–
O=S(=O)(Cl)C(F)(F)C(F)(F)C(F)(F)C(F)(F)C(F)(F)C(F)(F)C(F)(F)C(F)(F)F,inactive,–
CCOCOCC,inactive,–
CCN=C1C=CC(=C(c2ccc(N(CC)CC)cc2)c2ccc(N(CC)CC)cc2)c2ccccc21,inactive,–
C[Si](Cl)(Cl)CCC(F)(F)C(F)(F)C(F)(F)C(F)(F)C(F)(F)C(F)(F)F,inactive,–
COC(=O)c1ccc(C=O)cc1,inactive,–
CO[Si](C)(CCC(F)(F)C(F)(F)C(F)(F)C(F)(F)C(F)(F)C(F)(F)F)OC,inactive,–
CC1=CC2C3C=CC(C3)C2C1C (stereo not given),inactive,–
CSc1ccc(O)cc1C,inactive,–
N#CCCOCCC#N,inactive,–

Structure (SMILES),outcome,AC50
CO[Si](CCCOCC1CO1)(OC)OC (stereo not given),inactive,–
CC1=CCC(=O)O1,inactive,–
O=C=Nc1cccc2c(N=C=O)cccc12,inactive,–
CCN(CC)c1ccc(N=Nc2ccccc2)cc1,–,50 µM (active)
CCCCCCCCCCCCC[N+](C)(C)Cc1ccccc1,inactive,–
OCCCCC(F)(F)C(F)(F)C(F)(F)C(F)(F)F,inactive,–
N#Cc1ccccc1O,inactive,–
CCc1ccc(C)nc1,inactive,–
Cc1cc(C)c(O)c(C(C)(C)C)c1,inactive,–
OCCC(O)CO (stereo not given),inactive,–
O=C1c2c(O)ccc(Nc3ccc(CCO)cc3)c2C(=O)c2c([N+](=O)[O-])ccc(O)c21,inactive,–
COC(F)(C(F)F)C(F)(F)F (stereo not given),inactive,–
Nc1cc([N+](=O)[O-])cc(Cl)c1O,inactive,–
CC(C)=CCCC(C)O (stereo not given),inactive,–
CC(O)C#CC(C)O (stereo not given),inactive,–
C=CC(=O)OCC(F)(F)C(F)(F)C(F)(F)C(F)(F)C(F)(F)C(F)(F)C(F)(F)C(F)F,inactive,–
CN(C(=O)C(F)(F)C(F)(F)C(F)(F)F)[Si](C)(C)C,inactive,–
O=c1cccc[nH]1,inactive,–
Nc1c(Br)cc([N+](=O)[O-])cc1Br,inactive,–
CCC(C)CO (stereo not given),inactive,–
